# Assay results from the supplement of paper PMC7765376.
# Structures can show the parent of a compound that is named as a salt. Over roughly 1,500 compounds, “Excess HSA synergy score (sum over dose matrix of excess over highest single agent)” has its median near 43; the lowest 2% begin near -900. The full list was thinned out, with the lowest values kept by preference.
# System: PEO-1
# Assay: Excess HSA synergy score (sum over dose matrix of excess over highest single agent) (score (summed % response)); higher = less synergy / more antagonism (negative = synergy)
# Conditions: 72 h, read-out: viability/apoptosis luminescence (CellTiter-Glo or Caspase3-Glo / not stated per table)
# [1] = matrix design: 6x6, 5-fold dilutions (primary screen)
# [2] = matrix design: 10x10, 9-step dilutions (confirmatory)
smiles,measurement,setting,value
C/C=C(/C)C(=O)O[C@H]1C(C)=C2[C@H]([C@@H]1OC(=O)CCCCCCC)[C@@](C)(OC(C)=O)C[C@H](OC(=O)CCC)[C@@]1(O)[C@H]2OC(=O)[C@@]1(C)O [Thapsigargin] + CC[C@H](NC(=O)[C@H](C)NC)C(=O)N1C[C@@H](O)C[C@H]1Cc1c(-c2[nH]c3cc(F)ccc3c2C[C@@H]2C[C@H](O)CN2C(=O)[C@H](CC)NC(=O)[C@H](C)NC)[nH]c2cc(F)ccc12 [Birinapant],Excess HSA synergy score,[1],-265
same,Excess HSA synergy score,[2],-912
CC1(N2CCC(n3c([C@@H]4CCCNC4)nc4ccccc43)CC2)CCCCCCC1 + CC[C@H](NC(=O)[C@H](C)NC)C(=O)N1C[C@@H](O)C[C@H]1Cc1c(-c2[nH]c3cc(F)ccc3c2C[C@@H]2C[C@H](O)CN2C(=O)[C@H](CC)NC(=O)[C@H](C)NC)[nH]c2cc(F)ccc12 [Birinapant],Excess HSA synergy score,[1],152
Cc1n[nH]c2ccc(-c3cncc(OC[C@@H](N)Cc4c[nH]c5ccccc45)c3)cc12 + CC[C@H](NC(=O)[C@H](C)NC)C(=O)N1C[C@@H](O)C[C@H]1Cc1c(-c2[nH]c3cc(F)ccc3c2C[C@@H]2C[C@H](O)CN2C(=O)[C@H](CC)NC(=O)[C@H](C)NC)[nH]c2cc(F)ccc12 [Birinapant],Excess HSA synergy score,[1],-218
CCOC(=O)Nc1ccc(NCc2ccc(F)cc2)cc1N [Retigabine] + CC[C@H](NC(=O)[C@H](C)NC)C(=O)N1C[C@@H](O)C[C@H]1Cc1c(-c2[nH]c3cc(F)ccc3c2C[C@@H]2C[C@H](O)CN2C(=O)[C@H](CC)NC(=O)[C@H](C)NC)[nH]c2cc(F)ccc12 [Birinapant],Excess HSA synergy score,[1],64.5
CO/C1=C\C(C)=C\[C@@H](C)[C@@H](O)[C@@H](C)C/C(C)=C/C=C/[C@H](OC)[C@@H]([C@@H](C)[C@@H](O)[C@H](C)[C@@]2(O)C[C@@H](O)[C@H](C)[C@@H](C(C)C)O2)OC1=O [Bafilomycin A1] + CC[C@H](NC(=O)[C@H](C)NC)C(=O)N1C[C@@H](O)C[C@H]1Cc1c(-c2[nH]c3cc(F)ccc3c2C[C@@H]2C[C@H](O)CN2C(=O)[C@H](CC)NC(=O)[C@H](C)NC)[nH]c2cc(F)ccc12 [Birinapant],Excess HSA synergy score,[2],-1470
CC[C@@H]1[C@@H](C)O[C@@](O)([C@@H](C)[C@H](O)[C@H](C)[C@H]2OC(=O)/C=C/C=C/[C@H](C)[C@@H]([C@@H](C)[C@@H](O)[C@H](C)[C@@]3(O)C[C@@H](O[C@H]4C[C@H](O)[C@H](O)[C@H](C)O4)[C@H](CC)[C@@H](C)O3)OC(=O)/C=C/C=C/[C@@H]2C)C[C@H]1O[C@H]1C[C@H](O)[C@H](O)[C@H](C)O1 [Azalomycin-B] + CC[C@H](NC(=O)[C@H](C)NC)C(=O)N1C[C@@H](O)C[C@H]1Cc1c(-c2[nH]c3cc(F)ccc3c2C[C@@H]2C[C@H](O)CN2C(=O)[C@H](CC)NC(=O)[C@H](C)NC)[nH]c2cc(F)ccc12 [Birinapant],Excess HSA synergy score,[1],-24.5
CC[C@@]1([C@@H]2O[C@@H]([C@H]3O[C@@](O)(CO)[C@H](C)C[C@@H]3C)C[C@@H]2C)CC[C@H]([C@]2(C)CC[C@]3(C[C@H](O)[C@@H](C)[C@@H]([C@@H](C)[C@@H](OC)[C@H](C)C(=O)O)O3)O2)O1 [Monensin sodium salt] + CC[C@H](NC(=O)[C@H](C)NC)C(=O)N1C[C@@H](O)C[C@H]1Cc1c(-c2[nH]c3cc(F)ccc3c2C[C@@H]2C[C@H](O)CN2C(=O)[C@H](CC)NC(=O)[C@H](C)NC)[nH]c2cc(F)ccc12 [Birinapant],Excess HSA synergy score,[1],-104
C[C@@]12OC(=O)[C@]1([C@@H](O)[C@@H]1C=CCCC1)NC(=O)[C@@H]2CCCl [Marizomib] + CC[C@H](NC(=O)[C@H](C)NC)C(=O)N1C[C@@H](O)C[C@H]1Cc1c(-c2[nH]c3cc(F)ccc3c2C[C@@H]2C[C@H](O)CN2C(=O)[C@H](CC)NC(=O)[C@H](C)NC)[nH]c2cc(F)ccc12 [Birinapant],Excess HSA synergy score,[1],-95.7
C[C@]12O[C@H](C[C@]1(O)CO)n1c3ccccc3c3c4c(c5c6ccccc6n2c5c31)CNC4=O [Lestaurtinib] + CC[C@H](NC(=O)[C@H](C)NC)C(=O)N1C[C@@H](O)C[C@H]1Cc1c(-c2[nH]c3cc(F)ccc3c2C[C@@H]2C[C@H](O)CN2C(=O)[C@H](CC)NC(=O)[C@H](C)NC)[nH]c2cc(F)ccc12 [Birinapant],Excess HSA synergy score,[1],-142
CO[C@H]1CC[C@@H](O[C@H]2C[C@H]([C@]3(C)CC[C@]4(C[C@H](O)[C@@H](C)[C@@H]([C@@H](C)/C=C(\C)C(=O)[C@H](C)C[C@H](C)C(=O)O)O4)O3)O[C@]3(O[C@@H]([C@H]4O[C@@](O)(CO)[C@H](C)C[C@@H]4C)C[C@@H]3C)[C@@H]2C)O[C@@H]1C [Nanchangmycin] + CC[C@H](NC(=O)[C@H](C)NC)C(=O)N1C[C@@H](O)C[C@H]1Cc1c(-c2[nH]c3cc(F)ccc3c2C[C@@H]2C[C@H](O)CN2C(=O)[C@H](CC)NC(=O)[C@H](C)NC)[nH]c2cc(F)ccc12 [Birinapant],Excess HSA synergy score,[1],-308
same,Excess HSA synergy score,[2],-1080
O=C(O)C(=O)CBr [3-Bromopyruvate] + CC[C@H](NC(=O)[C@H](C)NC)C(=O)N1C[C@@H](O)C[C@H]1Cc1c(-c2[nH]c3cc(F)ccc3c2C[C@@H]2C[C@H](O)CN2C(=O)[C@H](CC)NC(=O)[C@H](C)NC)[nH]c2cc(F)ccc12 [Birinapant],Excess HSA synergy score,[1],97.1
O=C(N[C@H]1CN2CCC1CC2)c1ccc(Cl)cc1 + CC[C@H](NC(=O)[C@H](C)NC)C(=O)N1C[C@@H](O)C[C@H]1Cc1c(-c2[nH]c3cc(F)ccc3c2C[C@@H]2C[C@H](O)CN2C(=O)[C@H](CC)NC(=O)[C@H](C)NC)[nH]c2cc(F)ccc12 [Birinapant],Excess HSA synergy score,[1],162
CC1C=CC=CCCC=CC=CC=CC=CC(OC2OC(C)C(O)C(N)C2O)CC2OC(O)(CC(O)C(O)CCC(O)CC(O)CC(O)CC(=O)OC(C)C(C)C1O)CC(O)C2C(=O)O (stereo not drawn) [Nystatin] + CC[C@H](NC(=O)[C@H](C)NC)C(=O)N1C[C@@H](O)C[C@H]1Cc1c(-c2[nH]c3cc(F)ccc3c2C[C@@H]2C[C@H](O)CN2C(=O)[C@H](CC)NC(=O)[C@H](C)NC)[nH]c2cc(F)ccc12 [Birinapant],Excess HSA synergy score,[1],90.8
CC(C)[C@]12O[C@H]1[C@@H]1O[C@]13[C@]1(O[C@H]1C[C@H]1C4=C(CC[C@@]13C)C(=O)OC4)[C@@H]2O [Triptolide] + CC[C@H](NC(=O)[C@H](C)NC)C(=O)N1C[C@@H](O)C[C@H]1Cc1c(-c2[nH]c3cc(F)ccc3c2C[C@@H]2C[C@H](O)CN2C(=O)[C@H](CC)NC(=O)[C@H](C)NC)[nH]c2cc(F)ccc12 [Birinapant],Excess HSA synergy score,[1],-151
same,Excess HSA synergy score,[2],-1170
CC(C)CC(N(C)C)C1(c2ccc(Cl)cc2)CCC1 (stereo not drawn) [Sibutramine hydrochloride] + CC[C@H](NC(=O)[C@H](C)NC)C(=O)N1C[C@@H](O)C[C@H]1Cc1c(-c2[nH]c3cc(F)ccc3c2C[C@@H]2C[C@H](O)CN2C(=O)[C@H](CC)NC(=O)[C@H](C)NC)[nH]c2cc(F)ccc12 [Birinapant],Excess HSA synergy score,[1],96.7
CC1=C2C[C@H]3[C@@H](CC=C4C[C@@H](O)CC[C@@]43C)[C@@H]2CC[C@]12O[C@@H]1C[C@H](C)CN[C@H]1[C@H]2C [Cyclopamine] + CC[C@H](NC(=O)[C@H](C)NC)C(=O)N1C[C@@H](O)C[C@H]1Cc1c(-c2[nH]c3cc(F)ccc3c2C[C@@H]2C[C@H](O)CN2C(=O)[C@H](CC)NC(=O)[C@H](C)NC)[nH]c2cc(F)ccc12 [Birinapant],Excess HSA synergy score,[1],82.1
CC(C)NC1CCn2c(=O)[nH]c3cccc(c32)C1O (stereo not drawn) [Zilpaterol] + CC[C@H](NC(=O)[C@H](C)NC)C(=O)N1C[C@@H](O)C[C@H]1Cc1c(-c2[nH]c3cc(F)ccc3c2C[C@@H]2C[C@H](O)CN2C(=O)[C@H](CC)NC(=O)[C@H](C)NC)[nH]c2cc(F)ccc12 [Birinapant],Excess HSA synergy score,[1],413
N=c1c2c(-c3ccccc3)c(-c3ccccc3)n(Cc3ccccc3)c2ncn1[C@H]1CC[C@H](O)CC1 + CC[C@H](NC(=O)[C@H](C)NC)C(=O)N1C[C@@H](O)C[C@H]1Cc1c(-c2[nH]c3cc(F)ccc3c2C[C@@H]2C[C@H](O)CN2C(=O)[C@H](CC)NC(=O)[C@H](C)NC)[nH]c2cc(F)ccc12 [Birinapant],Excess HSA synergy score,[1],-361
CCNC(=O)C[C@@H]1N=C(c2ccc(Cl)cc2)c2cc(OC)ccc2-n2c(C)nnc21 + CC[C@H](NC(=O)[C@H](C)NC)C(=O)N1C[C@@H](O)C[C@H]1Cc1c(-c2[nH]c3cc(F)ccc3c2C[C@@H]2C[C@H](O)CN2C(=O)[C@H](CC)NC(=O)[C@H](C)NC)[nH]c2cc(F)ccc12 [Birinapant],Excess HSA synergy score,[1],-120
CC(C)c1cccc(C(C)C)c1O [Propofol] + CC[C@H](NC(=O)[C@H](C)NC)C(=O)N1C[C@@H](O)C[C@H]1Cc1c(-c2[nH]c3cc(F)ccc3c2C[C@@H]2C[C@H](O)CN2C(=O)[C@H](CC)NC(=O)[C@H](C)NC)[nH]c2cc(F)ccc12 [Birinapant],Excess HSA synergy score,[1],6.44
